# Measurements published in paper PMC8384837, “Expanding the binding specificity for RNA recognition by a PUF domain”.
# Columns and labels:
# Assay in all cases: yeast three-hybrid, YBZ-1, SC-Leu-His + 0.5 mM 3-AT, 4 days
# Conditions in all cases: tags: N-Gal4 AD-HA kept; label: inside an RPR1-promoter hybrid RNA with tandem MS2 sites; ssRNA
# PUM1 PUF domain R1-KGR = PUM1 PUF domain R1-KGR (Homo sapiens, UniProt Q14671 828-1176, S863K;R864G;Q867R)
# Outline: (§1)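 Sequencing with Illumina followed PCR amplification of the repeat regions from transformants grown four days on SC-Leu (input) or SC-Leu-His + 0.5 mM 3-AT (selection). The transformants were strain YBZ-1 with a LexA–MS2 coat fusion and a HIS3 reporter, carrying Pumilio-1 PUF domain libraries and matching RNA elements. The interaction score is the log change in variant frequency from input to selection, computed in log2 with a pseudocount of 1 for absent variants.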
# PUM1 PUF domain R5-DFV = PUM1 PUF domain R5-DFV (Homo sapiens, UniProt Q14671 828-1176, C1007D;R1008F;Q1011V)
# PUM1 PUF domain R5-DFV, sequence (Q14671 828-1176 C1007D/R1008F/Q1011V): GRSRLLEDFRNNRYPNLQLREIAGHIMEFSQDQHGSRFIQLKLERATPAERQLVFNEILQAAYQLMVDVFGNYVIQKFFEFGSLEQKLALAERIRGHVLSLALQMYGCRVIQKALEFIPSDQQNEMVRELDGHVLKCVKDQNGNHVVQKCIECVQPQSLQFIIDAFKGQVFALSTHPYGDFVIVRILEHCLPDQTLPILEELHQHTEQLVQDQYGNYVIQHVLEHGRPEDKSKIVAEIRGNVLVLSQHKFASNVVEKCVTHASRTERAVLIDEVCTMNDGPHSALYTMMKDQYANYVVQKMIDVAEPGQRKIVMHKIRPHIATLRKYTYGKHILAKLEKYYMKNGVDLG
# Outline: as §1
# PUM1 PUF domain R8-KWA = PUM1 PUF domain R8-KWA (Homo sapiens, UniProt Q14671 828-1176, N1122K;Y1123W;Q1126A)
# PUM1 PUF domain R8-KWA, sequence (Q14671 828-1176 N1122K/Y1123W/Q1126A): as the sequence (Q14671 828-1176 C1007D/R1008F/Q1011V) above, with D180C, F181R, V184Q, N295K, Y296W, Q299A counted along it
# Outline: as §1
# PUM1 PUF domain R1-KGR, sequence (Q14671 828-1176 S863K/R864G/Q867R): as the sequence (Q14671 828-1176 C1007D/R1008F/Q1011V) above, with S36K, R37G, Q40R, D180C, F181R, V184Q counted along it
sequence,measurement,setting,value
GGCUAGAACUAGUGGAUCCCCCGGCGCCCGGCGGCUCGAGCCCGGGUAAGUGUAAAUCGUCUGCAUGCCGCCGGGCGCCAUGCCUGCAGGUCGACUCUAGAAAACAUG,binding signal,PUM1 PUF domain R1-KGR,3.57 log2 enrichment (interaction score)
GGCUAGAACUAGUGGAUCCCCCGGCGCCCGGCGGCUCGAGCCCGGGUAAGUGUAAAUUGUCUGCAUGCCGCCGGGCGCCAUGCCUGCAGGUCGACUCUAGAAAACAUG,binding signal,PUM1 PUF domain R1-KGR,4.34 log2 enrichment (interaction score)
GGCUAGAACUAGUGGAUCCCCCGGCGCCCGGCGGCUCGAGCCCGGGUAAGUGUGAAUAGUCUGCAUGCCGCCGGGCGCCAUGCCUGCAGGUCGACUCUAGAAAACAUG,binding signal,PUM1 PUF domain R5-DFV,3.55 log2 enrichment (interaction score)
GGCUAGAACUAGUGGAUCCCCCGGCGCCCGGCGGCUCGAGCCCGGGUAAGCGUAAAUAGUCUGCAUGCCGCCGGGCGCCAUGCCUGCAGGUCGACUCUAGAAAACAUG,binding signal,PUM1 PUF domain R8-KWA,3.8 log2 enrichment (interaction score)
